BRCA1 expr up – increases BRCA1 expression | MCF7-BRCA1-FFLuc reporter, luminescence, 48 h; response scale: scaled: vehicle 0%, 10 µM genistein 100% | Potency, µM (titrated, usually from 46.1 µM), for inactives: at the top dose activation, usual class: activators | hit rate 1.1% among 380,000 | AID 624202; note: nearly all actives have a fitted effect of over 80% in size
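Luminescence from a BRCA1-driven firefly luciferase in MCF7 cells was read after 48 h compound exposure at 37 C. Data normalized against DMSO and a 10microM genistein activation control, then curve-fitted across the titration.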
VDR inh – blocks the human vitamin D receptor; P11473; VDR-SRC2-3 peptide fluorescence polarization, 2 h; Potency, µM, for the others: max response, negative = inhibition, most hits filed as inhibitors; hit rate 0.93% among 400,000; AID 504847; note: % is set by controls: 0 for no effect and ±100 for the full control effect
Target sequence (P11473 whole entry, looked up): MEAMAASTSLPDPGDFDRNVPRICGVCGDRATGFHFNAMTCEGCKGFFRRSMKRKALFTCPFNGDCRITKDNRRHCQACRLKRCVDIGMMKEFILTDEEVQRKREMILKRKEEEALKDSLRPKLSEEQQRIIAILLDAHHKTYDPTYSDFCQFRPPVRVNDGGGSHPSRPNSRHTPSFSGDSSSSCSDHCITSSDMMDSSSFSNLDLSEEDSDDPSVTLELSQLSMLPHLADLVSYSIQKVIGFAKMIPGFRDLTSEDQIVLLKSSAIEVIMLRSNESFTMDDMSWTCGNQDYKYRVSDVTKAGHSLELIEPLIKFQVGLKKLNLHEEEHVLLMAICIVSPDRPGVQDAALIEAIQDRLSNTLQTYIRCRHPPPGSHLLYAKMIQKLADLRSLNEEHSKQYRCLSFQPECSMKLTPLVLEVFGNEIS
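Signal is fluorescence polarization, reporting how far test compounds block the interaction of VDR with the SRC2-3 coregulator peptide after a 2 h room-temperature incubation.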
Tb PFK block – inhibitors of T. brucei phosphofructokinase. T. brucei PFK, ADP-Glo luminescence. Potency, µM (doses to about 57.5 µM), for inactives: at the top dose activity, negative = inhibition, usual class: inhibitors. hit rate 0.17% among 330,000. AID 485367;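 note: 0% = uninhibited 1x PFK enzyme wells and -100% = no-enzyme wells; nearly all actives have a fitted effect of over 60% in size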
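1.25 nM PFK with 0.5 mM F6P and 0.1 mM ATP in 0.1 M TEA pH 8.0, 5 mM MgCl2, incubated 45 min at room temperature; ADP measured by ADP-Glo luminescence; compounds titrated up to 57 uM.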
PLK1 PBD inh – PLK1 (human) polo-box domain binding inhibition; P53350; Plk1 PBD binding of FITC phosphopeptide, fluorescence polarization; Potency, µM, for the others: max response, negative = inhibition, actives largely listed as inhibitors; hit rate 2.8% among 360,000; note: series mostly up to about 57 µM; % is set by controls: 0 for no effect and ±100 for the full control effect; nearly all actives have a fitted effect of over 65% in size
Starred values were filed as active, the others as inactive. This is a sample that favours compounds with a hit; in the whole collection about 3.9% have one here. Calls come from the whole dose curve; as a rule, active = well fitted curve in the direction sought with a large enough effect; inconclusive = small, poorly fitted or top-dose-only effect, or another doubt; inactive = no such curve, though single readings can be large; an effect the other way counts as inactive or inconclusive. Potency is the fitted concentration of half-maximal effect.

Cc1cc(OCc2cc(C(=O)N(C)CCCN3CCOCC3)no2)cc(C)c1Cl was read as BRCA1 expr up 25%, VDR inh -11%, Tb PFK block -1% and PLK1 PBD inh inconclusive.
Screening CCc1ccc(Oc2c(C(F)(F)F)oc3c(CN4CCN(CC)CC4)c(O)ccc3c2=O)cc1 returned VDR inh -2%.
For O=C(Nc1ccccc1)Nc1nncs1 the results were BRCA1 expr up 31%, VDR inh -10%, Tb PFK block 4% and PLK1 PBD inh 30µM*.
For CCC(C(=O)NCc1ccccc1)n1c(-c2cccs2)nc2ccccc21 (stereo not given) the results were PLK1 PBD inh -3%.
Screening O=C(CSc1nc(-c2ccccc2)c(-c2ccccc2)[nH]1)NCc1ccco1 returned BRCA1 expr up -89%, VDR inh inconclusive, Tb PFK block 7% and PLK1 PBD inh 21µM*.
`CC(=O)N1CCN(C(=O)c2ccc(-c3cccc(C(F)(F)F)c3)o2)CC1` gave BRCA1 expr up -7%, VDR inh -24%, Tb PFK block -5% and PLK1 PBD inh -10%.
Screening Nc1nc(=S)c2ncn([C@@H]3O[C@H](CO)[C@@H](O)[C@H]3O)c2[nH]1 returned BRCA1 expr up -30%, VDR inh -22%, Tb PFK block -20% and PLK1 PBD inh 21µM*.
Screening Cc1ccc(NC(=O)c2ccn(C)n2)c(Br)c1 returned BRCA1 expr up inconclusive, VDR inh 1%, Tb PFK block 4% and PLK1 PBD inh -5%.
For O=C(NCC(=O)N(c1ccc2c(c1)OCO2)C(C(=O)NC1CCCC1)c1ccncc1)c1ccco1 (stereo not given) the results were BRCA1 expr up -7%, VDR inh -21%, Tb PFK block inconclusive and PLK1 PBD inh 2.7µM*.
`O=C1OC(c2ccccc2)=NC12CC2c1ccc(Cl)cc1` (stereo not given) gave BRCA1 expr up -64%, VDR inh 25µM*, Tb PFK block -10% and PLK1 PBD inh 1.9µM*.
For COc1cccc(NC(=O)Nc2cc(C(=O)NC(C)C)ccc2N2CC3CC(C2)c2cccc(=O)n2C3)c1 (stereo not given) the results were BRCA1 expr up -4%, VDR inh -24%, Tb PFK block 0% and PLK1 PBD inh 3.8µM*.
`CCCSC1=N/C(=C\c2ccc([N+](=O)[O-])o2)C(=O)S1` gave BRCA1 expr up -9%, VDR inh 79µM*, Tb PFK block -20% and PLK1 PBD inh 7.5µM*.
`CCOC(=O)C1CCN(C(=O)c2ccccc2NC(=O)c2ccc(Cl)cc2)CC1` gave BRCA1 expr up -2%, VDR inh inconclusive, Tb PFK block 0% and PLK1 PBD inh 15µM*.
C=C(C(C)=O)C(O)c1cccc(OC)c1 (stereo not given) was read as VDR inh 8%.
Screening CN(C)c1cccc(C(=O)N/N=C/c2ccsc2)c1 returned BRCA1 expr up 10µM*, VDR inh -16%, Tb PFK block -1% and PLK1 PBD inh 0%.
`C/C(=N\Nc1ccc(Cl)c(C(=O)O)c1)c1cccs1` gave BRCA1 expr up 13µM*, VDR inh -19%, Tb PFK block 1% and PLK1 PBD inh -29%.
Cc1cc(N/N=C/c2ccco2)c2ccccc2n1 was read as BRCA1 expr up 2%, VDR inh inconclusive, Tb PFK block -6% and PLK1 PBD inh 24µM*.
`Cc1ccc(NC(=O)C(=O)NCC2CCCO2)cc1` (stereo not given) gave BRCA1 expr up 10µM*, VDR inh 5%, Tb PFK block -7% and PLK1 PBD inh -12%.
CC(=O)N1CCc2c(sc3c2c(=O)n(Cc2ccccc2)c(=O)n3CC(=O)Nc2ccc(C)c(F)c2)C1 was read as BRCA1 expr up -26% and VDR inh -1%.
For CCOc1ccccc1NC(=O)C1CCCN(S(=O)(=O)c2cccs2)C1 (stereo not given) the results were BRCA1 expr up -13% and VDR inh -6%.
`Cc1ccccc1C(=O)N1CCC(C(=O)N2CCN(c3ncccn3)CC2)CC1` gave BRCA1 expr up 0%, VDR inh 6%, Tb PFK block -3% and PLK1 PBD inh -2%.
Cc1ccc(S(=O)(=O)N(CC(=O)NCc2ccncc2)C2CCCCC2)cc1 was read as BRCA1 expr up -17%, VDR inh inconclusive, Tb PFK block -5% and PLK1 PBD inh 2.7µM*.
COC(=O)[C@H](COC(C)(C)C)NC(=O)O[C@@H]1Cc2cc(OC)ccc2O[C@H]1c1cccc(OC)c1 was read as VDR inh 5%.
COc1ccc(OC)c(S(=O)(=O)Nc2cc3c(cc2C)n(C)c(=O)c(=O)n3C)c1 was read as VDR inh 7%.
For O=C(OCC(=O)N1CCOCC1)c1ccccc1Br the results were BRCA1 expr up 86%, VDR inh 5%, Tb PFK block 6% and PLK1 PBD inh 2%.
`CC(=O)CCSc1ncnc2sc(-c3ccccc3)cc12` gave BRCA1 expr up inconclusive, VDR inh 5%, Tb PFK block 1% and PLK1 PBD inh -1%.
Screening CCOC(=O)c1c(NC(N)=O)sc(C)c1C returned BRCA1 expr up 2%, VDR inh -14%, Tb PFK block 4% and PLK1 PBD inh -1%.
O=C(/C=C/c1ccc2c(c1)OCCO2)c1ccccc1 was read as BRCA1 expr up 7.1µM*, VDR inh 50µM*, Tb PFK block 1% and PLK1 PBD inh -15%.
Cc1cccc(-c2nc(C(N)=O)c3c(n2)n(-c2ccc4c(c2)OCO4)c(=O)n3C)c1 was read as BRCA1 expr up 0% and VDR inh -14%.
`CCN=c1sc(C(=O)OC)cc(=O)n1CC` gave BRCA1 expr up 7%, VDR inh -2%, Tb PFK block 2% and PLK1 PBD inh -11%.
For COc1cc(-c2c(CCO)sc3ccccc23)cc(OC)c1OC the results were BRCA1 expr up -41% and PLK1 PBD inh 2%.
For NC(=O)CCCCn1ccc(NC(N)=NCC(F)(F)F)n1 the results were VDR inh -22%.
Screening Nc1ccccc1N=c1ssnc1Cl returned BRCA1 expr up -41%, VDR inh inconclusive, Tb PFK block inconclusive and PLK1 PBD inh 4.7µM*.
For COCCCNC1=C(C#N)C(=O)NC(c2cccc([N+](=O)[O-])c2)S1 (stereo not given) the results were BRCA1 expr up 0% and PLK1 PBD inh 19µM*.
`COc1ccc(C(=O)N2CCCC(C)(C(=O)NS(=O)(=O)C3CC3)C2)c(OC)c1` (stereo not given) gave BRCA1 expr up 2% and PLK1 PBD inh 5%.
Screening Cc1cc(C(=O)CSc2n[nH]c(N)n2)c(C)n1-c1cccc(F)c1 returned BRCA1 expr up 13µM*, VDR inh -5%, Tb PFK block -1% and PLK1 PBD inh -7%.
`CC1NC(=O)c2cccnc2-n2c1nc1cc(F)ccc1c2=O` (stereo not given) gave BRCA1 expr up -30% and PLK1 PBD inh -12%.
For O=C(NCC1CCCO1)C1CCN(S(=O)(=O)N2CCCC2)CC1 (stereo not given) the results were BRCA1 expr up 10%, VDR inh -4%, Tb PFK block 0% and PLK1 PBD inh 0%.
`CCCC1(c2ccccc2)NC(=O)N(CC(=O)N(C)Cc2c(F)cccc2Cl)C1=O` (stereo not given) gave BRCA1 expr up -2%, VDR inh inconclusive, Tb PFK block 3% and PLK1 PBD inh 24µM*.
For COc1cccc(NC(=O)Nc2ccc(C)c(Cl)c2)c1 the results were BRCA1 expr up 7.1µM*, VDR inh 14%, Tb PFK block 0% and PLK1 PBD inh -1%.
